# Laboratory results: PubChem BioAssay (Tox21)
# Inconclusive results are not listed. Entries that show only a call come without a potency. A number with no mark means an inactive call. Active and inactive are the calls of the source. Calls follow the shape of the dose curve; as a rule, active = well fitted curve in the direction sought with a large enough effect in the repeat runs; inconclusive = weak or mixed curves; inactive = no such curve, though single readings can be large; an effect the other way counts as inactive or inconclusive.
# Tests used:
# [1] = A CellTox Green Cytotoxicity Assay to monitor cytotoxicity in HEK293 cells - 40 hour (AID 1224871); also: nearly all actives have a fitted effect of over 45% in size; also: potency is read from the fitted curve at half-maximal effect
# Procedure, shortened: (§1)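 Fluorescence from a DNA-binding dye excluded by viable cells was measured repeatedly in the same HEK293 wells (600 cells/well) during continuous compound exposure at 37 C. Each assay gives one read point: 0, 8, 16, 24, 32 or 40 h.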
# [2] = qHTS RealTime-Glo MT Cell Viability Assay in HEK293 cells - 16 hour (AID 1224872); also: top concentration of the series differs between compounds; nearly all actives have a fitted effect of over 50% in size
# Procedure, shortened: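 Tox21 10K qHTS, HEK293, 600 cells/well, RealTime-Glo reagent co-dispensed with cells; 5 h preincubation, compound by pintool, 37 C, luminescence at 0–40 h.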
# [3] = qHTS RealTime-Glo MT Cell Viability Assay in HepG2 cells - 8 hour (AID 1224873); also: nearly all actives have a fitted effect of over 55% in size
# Procedure, shortened: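 HepG2 cells (600/well) mixed with RealTime-Glo MT reagent, settled 5 h at 37 C/5% CO2 before compound addition. Nonlytic NanoLuc luminescence from viable-cell prosubstrate reduction read repeatedly during 40 h treatment at 37 C.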
# [4] = qHTS RealTime-Glo MT Cell Viability Assay in HEK293 cells - 40 hour (AID 1224874); settings: RealTime-Glo luminescence; max response: active compounds read low; also: nearly all actives have a fitted effect of over 50% in size; also: potency is read from the fitted curve at half-maximal effect
# Procedure, shortened: (§2)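 Luminescence, which tracks viable cell number through reduction of the prosubstrate to a NanoLuc substrate, was read over continuous 37 C culture. Cells (600/well) were premixed with reagent and rested 5 h before 23 nL of compound in DMSO was pinned.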
# [5] = A CellTox Green Cytotoxicity Assay to monitor cytotoxicity in HepG2 cells - 16 hour (AID 1224876); also: nearly all actives have a fitted effect of over 45% in size
# Procedure, shortened: (§3)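 Real-time cytotoxicity: fluorescence of a cell-impermeant cyanine dye binding DNA of dead HepG2 cells, measured repeatedly (0–40 h) during compound exposure at 37 C. Cells seeded 600/well with reagent, dosed after 5 h.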
# [6] = qHTS RealTime-Glo MT Cell Viability Assay in HepG2 cells - 32 hour (AID 1224877); also: nearly all actives have a fitted effect of over 55% in size
# Procedure, shortened: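 Cells + NanoLuc/prosubstrate dispensed (600 cells/well) → 5 h at 37 C/5% CO2 → compounds in DMSO transferred → 40 h incubation at 37 C, luminescence read at 0, 8, 16, 24, 32, 40 h.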
# [7] = A CellTox Green Cytotoxicity Assay to monitor cytotoxicity in HepG2 cells - 24 hour (AID 1224878); also: nearly all actives have a fitted effect of over 45% in size
# Procedure, shortened: as §3
# [8] = A CellTox Green Cytotoxicity Assay to monitor cytotoxicity in HepG2 cells - 40 hour (AID 1224879); also: nearly all actives have a fitted effect of over 40% in size
# Procedure, shortened: as §3
# [9] = qHTS RealTime-Glo MT Cell Viability Assay in HEK293 cells - 0 hour (AID 1224880); also: nearly all actives have a fitted effect of over 45% in size; also: potency is read from the fitted curve at half-maximal effect; as to activity change, negative = cytotoxicity: top concentration of the series differs between compounds
# Procedure, shortened: as §2
# [10] = A CellTox Green Cytotoxicity Assay to monitor cytotoxicity in HEK293 cells - 24 hour (AID 1224875)
# Procedure, shortened: as §1
compound,measurement,setting,value
C=CC(=O)OCCCl,Potency,[1],inactive
same,Potency,[2],inactive
same,outcome,[3],inactive
same,max response,[4],21%
same,outcome,[5],inactive
same,Potency,[6],inactive
same,outcome,[7],inactive
same,Potency,[8],inactive
same,Potency,[9],inactive
C=CCOCC(O)CO (stereo unspecified),Potency,[2],inactive
same,outcome,[3],inactive
same,max response,[4],16.5%
same,Potency,[6],inactive
same,Potency,[9],inactive
Cc1cc(C)c(N=Nc2c(O)c(S(=O)(=O)O)cc3cc(S(=O)(=O)O)ccc23)cc1C,cytotoxicity increase,[1],18.5% [at 6.97 µM]
same,"viability change, negative = cytotoxic",[3],5.41% [at 6.97 µM]
same,activity change,[10],16.7% [at 6.97 µM]
same,cytotoxicity increase,[5],0.0418% [at 6.97 µM]
same,"activity change, negative = cytotoxic",[6],-2.9% [at 6.97 µM]
same,cytotoxicity,[7],-2.84% [at 6.97 µM]
same,cytotoxicity increase,[8],-2.22% [at 6.97 µM]
c1ccc2sc(SN3CCOCC3)nc2c1,Potency,[1],inactive
same,outcome,[3],inactive
same,max response,[4],4.29%
same,outcome,[5],inactive
same,Potency,[6],inactive
same,outcome,[7],inactive
same,Potency,[9],inactive
C[N+](C)(C)CCCCCCCCCC[N+](C)(C)C,Potency,[1],inactive
same,outcome,[3],inactive
same,max response,[4],9.07%
same,outcome,[10],inactive
same,outcome,[5],inactive
same,Potency,[6],inactive
same,outcome,[7],inactive
same,Potency,[9],inactive
CCCC(=O)O[C@]1(C(=O)CC)CC[C@H]2[C@@H]3CCC4=CC(=O)CC[C@]4(C)[C@H]3[C@@H](O)C[C@@]21C,Potency,[1],inactive
same,outcome,[3],inactive
same,outcome,[10],inactive
same,outcome,[5],inactive
same,Potency,[6],inactive
same,outcome,[7],inactive
same,Potency,[8],inactive
same,Potency,[9],12 µM (active)
CNCCO,Potency,[1],inactive
same,outcome,[3],inactive
same,outcome,[5],inactive
same,Potency,[6],inactive
same,outcome,[7],inactive
same,Potency,[9],inactive
NC(=O)Cc1cccc2ccccc12,Potency,[1],inactive
same,outcome,[3],inactive
same,max response,[4],2.56%
same,outcome,[5],inactive
same,Potency,[6],inactive
same,outcome,[7],inactive
same,Potency,[8],inactive
same,Potency,[9],inactive
O=C(c1ccccc1O)c1ccccc1O,Potency,[1],48.5 µM (active)
same,outcome,[3],inactive
same,outcome,[5],inactive
same,Potency,[6],inactive
same,outcome,[7],inactive
same,Potency,[8],inactive
same,Potency,[9],inactive
C[N+]1(C)[C@@H]2CC(OC(=O)[C@H](CO)c3ccccc3)C[C@H]1[C@@H]1O[C@@H]12 (stereo partly specified),Potency,[1],inactive
same,outcome,[5],inactive
same,outcome,[7],inactive
CC(C)CC(C)(N)C#N (stereo unspecified),Potency,[2],inactive
same,outcome,[3],inactive
same,max response,[4],5.01%
same,outcome,[10],inactive
same,outcome,[5],inactive
same,Potency,[6],inactive
same,outcome,[7],inactive
same,Potency,[8],inactive
c1ccc(Cc2ccccc2)cc1,Potency,[1],34.7 µM (active)
same,outcome,[3],inactive
same,max response,[4],-0.7%
same,outcome,[10],inactive
same,outcome,[5],inactive
same,Potency,[6],inactive
same,outcome,[7],inactive
same,Potency,[9],inactive
CN1CCN(c2cc3c(nn2)Oc2ccccc2N3C)CC1,cytotoxicity increase,[1],-14.2% [at 15.8 µM]
same,"viability change, negative = cytotoxic",[3],-9.11% [at 15.8 µM]
same,max response,[4],-0.461%
same,activity change,[10],-12.9% [at 15.8 µM]
same,cytotoxicity increase,[5],-0.721% [at 15.8 µM]
same,"activity change, negative = cytotoxic",[6],3.07% [at 15.8 µM]
same,cytotoxicity,[7],-2.46% [at 15.8 µM]
same,"activity change, negative = cytotoxicity",[9],-0.369% [at 15.8 µM]
CCOC(=O)c1cnc2c(cnn2CC)c1NN=C(C)C,Potency,[2],inactive
same,outcome,[3],inactive
same,max response,[4],-11.3%
same,outcome,[5],inactive
same,Potency,[6],inactive
same,outcome,[7],inactive
same,Potency,[8],inactive
same,Potency,[9],inactive
CCCc1nn(C)c2c(=O)[nH]c(-c3cc(S(=O)(=O)N4CCN(C)CC4)ccc3OCC)nc12,Potency,[1],inactive
same,outcome,[3],inactive
same,outcome,[10],inactive
same,outcome,[5],inactive
same,Potency,[6],inactive
same,outcome,[7],inactive
same,Potency,[8],inactive
same,Potency,[9],inactive
Cc1nc(C2CCCCC2)c(-c2ccc(S(N)(=O)=O)c(F)c2)o1,Potency,[1],inactive
same,outcome,[10],inactive
same,outcome,[5],inactive
same,Potency,[6],inactive
same,outcome,[7],inactive
same,Potency,[9],inactive
COc1ccnc(CS(=O)c2nc3cc(OC(F)F)ccc3[nH]2)c1OC (stereo unspecified),Potency,[1],inactive
same,outcome,[3],inactive
same,outcome,[10],inactive
same,outcome,[5],inactive
same,Potency,[6],inactive
same,outcome,[7],inactive
same,Potency,[9],inactive
CCNS(=O)(=O)c1ccc(C)cc1,Potency,[2],inactive
same,outcome,[3],inactive
same,max response,[4],0.516%
same,outcome,[10],inactive
same,outcome,[5],inactive
same,Potency,[6],inactive
same,outcome,[7],inactive
same,Potency,[9],inactive
O=S(=O)(O)c1cccc2c(S(=O)(=O)O)cccc12,Potency,[1],inactive
same,outcome,[3],inactive
same,outcome,[5],inactive
same,Potency,[6],inactive
same,outcome,[7],inactive
same,Potency,[8],inactive
same,Potency,[9],inactive
C=CCCCCCCCCC(=O)OCC,outcome,[3],inactive
same,max response,[4],3.1%
same,outcome,[10],inactive
same,outcome,[5],inactive
same,Potency,[6],inactive
same,outcome,[7],inactive
same,Potency,[8],inactive
same,Potency,[9],inactive
O=C(O)Cc1csc(-c2ccc(Cl)cc2)n1,Potency,[1],inactive
same,outcome,[3],inactive
same,max response,[4],1.2%
same,outcome,[10],inactive
same,outcome,[5],inactive
same,Potency,[6],inactive
same,outcome,[7],inactive
same,Potency,[8],inactive
same,Potency,[9],inactive
COC(=O)C1=C(C)NC(C)=C(C(=O)OC(C)C)C1c1cccc2nonc12 (stereo unspecified),Potency,[1],inactive
same,Potency,[4],16.9 µM (active)
same,outcome,[5],inactive
same,outcome,[7],inactive
same,Potency,[8],inactive
same,Potency,[9],1.69 µM (active)
Cc1nc2ccc(CN(C)c3ccc(C(=O)N[C@@H](CCC(=O)O)C(=O)O)s3)cc2c(=O)[nH]1,Potency,[1],inactive
same,outcome,[3],inactive
same,outcome,[10],inactive
same,outcome,[5],inactive
same,Potency,[6],inactive
same,outcome,[7],inactive
same,Potency,[8],inactive
CC1=CCC(O)(C(C)C)CC1 (stereo unspecified),Potency,[1],inactive
same,outcome,[3],inactive
same,max response,[4],2.79%
same,outcome,[10],inactive
same,outcome,[5],inactive
same,Potency,[6],inactive
same,outcome,[7],inactive
same,Potency,[8],inactive
same,Potency,[9],inactive
CC(=O)c1cnccn1,Potency,[1],16.2 µM (active)
same,outcome,[3],inactive
same,max response,[4],3.82%
same,outcome,[10],inactive
same,outcome,[5],inactive
same,Potency,[6],inactive
same,outcome,[7],inactive
same,Potency,[9],inactive
C=COCC1CCC(COC=C)CC1 (stereo unspecified),Potency,[1],inactive
same,outcome,[3],inactive
same,max response,[4],-3.6%
same,outcome,[10],inactive
same,Potency,[6],inactive
CC[C@H]1OC(=O)[C@H](C)[C@@H](O[C@H]2C[C@@](C)(OC)[C@@H](O)[C@H](C)O2)[C@H](C)[C@@H](O[C@@H]2O[C@H](C)C[C@H](N(C)C)[C@H]2O)[C@](C)(OC)C[C@@H](C)C(=O)[C@H](C)[C@@H](O)[C@]1(C)O,Potency,[1],inactive
same,outcome,[3],inactive
same,max response,[4],-20.3%
same,outcome,[10],inactive
same,outcome,[5],inactive
same,Potency,[6],inactive
same,outcome,[7],inactive
same,Potency,[9],inactive
